The nature of assay [1]: qHTS assay to identify small molecule agonists of the vitamin D receptor (VDR) signaling pathway - cell viability counter screen (AID 743224). Note: series mostly up to about 63 µM; nearly all actives have a fitted effect of over 50% in size. Summed up:
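Here cell health was gauged by luminescent ATP detection (CellTiter-Glo, 30 min RT) in VDR-bla cells that had been incubated with test compounds for 16 h at 37C and 5% CO2.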

The nature of assay [2]: qHTS assay to identify small molecule antagonists of the vitamin D receptor (VDR) signaling pathway - cell viability counter screen (AID 743225). Note: nearly all actives have a fitted effect of over 50% in size. The method, boiled down: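 VDR-UAS-bla HEK 293T cells were plated and incubated 4 h at 37C, then dosed with compound plus 3 nM (final) 1-alpha,25-dihydroxyvitamin D3 for 16 h. After the 2 h beta-lactamase read, viability in the same wells was read as CellTiter-Glo luminescence after 30 min at room temperature.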
On the technique in general: Quantitative high-throughput screening tests each substance at several concentrations.

A short description of assay [3]: qHTS assay to identify small molecule agonists of the NFkB signaling pathway (AID 1159509; active = well fitted curve in the direction sought with a large enough effect in the signal ratio in the repeat runs, not every such curve was filed as active; the % refers to the signal ratio; note: series mostly up to about 61 µM). Summed up:
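After overnight attachment, reporter cells received test compounds, DMSO or positive controls and were incubated 5 hr at 37 C. FRET substrate was then added for 1.5 hr at room temperature before dual-emission fluorescence reading.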

Assay [4] is described as follows: qHTS assay to identify small molecule agonists of the NFkB signaling pathway - cell viability counter screen (AID 1159515; calls by dose curve; note: series mostly up to about 61 µM; nearly all actives have a fitted effect of over 55% in size). Summed up: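 5 hr compound treatment of NFkB-bla ME-180 cells (2,000/well, seeded overnight beforehand), followed by reporter substrate for 1.5 hr. CellTiter-Glo added afterward; luminescence after 30 min RT.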
The nature of assay [5]: qHTS assay to identify small molecule agonists of the endoplasmic reticulum stress response signaling pathway - cell viability counter screen (AID 1159517; calls by dose curve;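 note: HeLa cells carrying an ER stress response element beta-lactamase reporter; series mostly up to about 61 µM; nearly all actives have a fitted effect of over 50% in size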). The method, boiled down: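 Luminescence readout: CellTiter-Glo, 30 min RT, same wells as the ESRE-bla reporter read. HeLa ESRE-bla, 1,500 cells/well, o/n 37 C; cpd 5 hr 37 C/5% CO2.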
In assay [6] the target is Nuclear receptor ROR-gamma (Homo sapiens) (UniProt P51449). In words: qHTS assay to identify small molecule antagonists of the retinoid-related orphan receptor gamma (ROR-gamma) signaling pathway (AID 1159521;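 note: CHO cells with doxycycline inducible ROR-gamma driving an RORE luciferase reporter; top concentration of the series differs between compounds; nearly all actives have a fitted effect of over 50% in size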). Summed up:
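Tet-on ROR-gamma CHO cells with ROR response element-luciferase reporter; compounds added 2 hr before 1 uM doxycycline induction, then 16 hr at 37 C. Antagonism scored as decreased ONE-Glo luminescence.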

Assay [7] can be described thus: qHTS assay to identify small molecule agonists of the AP-1 signaling pathway - cell viability counter screen (AID 1159525; calls by dose curve; note: nearly all actives have a fitted effect of over 55% in size). Summed up: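 ME-180 AP-1-bla, 2500 cells/well, Opti-MEM + 0.5% dialyzed FBS; overnight 37 °C; cpd 15-pt titration, 5 h 37 °C; CellTiter-Glo 30 min RT; luminescence read; normalised to TOAB and DMSO controls.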
Assay [8] in a line: qHTS assay to identify small molecule agonists of the AP-1 signaling pathway (AID 1159526; calls by dose curve).
The target of assay [9] is Retinoic acid receptor RXR-alpha (Homo sapiens) (UniProt P19793). In words: qHTS assay to identify small molecule agonists of the RXR signaling pathway (AID 1159527; calls by dose curve; note: nearly all actives have a fitted effect of over 35% in size; note: potency is the fitted concentration of half-maximal effect). The method, boiled down:
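GeneBLAzer RXR-alpha-UAS-bla HEK 293T cells in 2% charcoal-stripped FBS medium were exposed to compounds for 16 hr at 37 C in agonist mode. Beta-lactamase reporter read as 460/530 nm FRET ratio after 2 hr substrate loading.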

Assay [10] can be described thus: qHTS assay to identify small molecule agonists of the RXR signaling pathway - cell viability counter screen (AID 1159529). Summed up:
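RXR-alpha-UAS-bla HEK 293T cells in medium with 2% charcoal-stripped FBS were pre-incubated 5 hr, then compound-treated 16 hr at 37 C. Viability was read by CellTiter-Glo luminescence in the same wells as the beta-lactamase assay, with tetraoctyl ammonium bromide as positive control.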

The nature of assay [11]: qHTS assay to identify small molecule antagonists of the retinoid acid receptor (RAR) signaling pathway - cell viability counter screen (AID 1159551). Note: nearly all actives have a fitted effect of over 35% in size. The method, boiled down:
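Seed C3RL4 cells; next day add compound, then retinol to 1 uM final; incubate 6 h at 37 C; add CellTiter-Glo; read luminescence after 30 min at RT.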

The nature of assay [12]: qHTS assay to identify small molecule agonists of the endoplasmic reticulum stress response signaling pathway (AID 1159516; active = well fitted activation curve with a large enough effect in the signal ratio in the repeat runs, not every such curve was filed as active; the % refers to the signal ratio). Summed up: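 Reporter HeLa cells (ESRE-beta-lactamase) underwent 5 hr compound incubation at 37 C and 5% CO2 in quantitative HTS format. Detection followed 2 hr of FRET substrate loading at room temperature.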
A short description of assay [13]: qHTS assay to identify small molecule antagonists of the retinoid-related orphan receptor gamma (ROR-gamma) signaling pathway - cell viability counter screen (AID 1159520). Note: nearly all actives have a fitted effect of over 50% in size. Summed up:
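Tet-on ROR gamma CHO cells (1,000/well) were plated 4 hr, given compounds in DMSO for 2 hr at 37 C, then induced with 1 uM final doxycycline for 16 hr. Viability was read as ATP by CellTiter-Glo luminescence after 30 min.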

Assay [14] is described as follows: qHTS assay to identify small molecule antagonists of the retinoic acid receptor (RAR) signaling pathway (AID 1159552; note: nearly all actives have a fitted effect of over 50% in size). The method, boiled down: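 Retinol signaling pathway inhibitors screened in C3RL4 RARE-luciferase reporter cells seeded overnight at 37 C, then compounds added with 1 uM (final) retinol as pathway substrate. After 6 hr at 37 C, luciferase luminescence read after 30 min at room temperature.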

A short description of assay [15]: qHTS assay to identify small molecule agonists of the retinoic acid receptor (RAR) signaling pathway (AID 1159553). Note: potency is the fitted concentration of half-maximal effect. The method, boiled down:
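Activation of retinol signaling was monitored via a RARE luciferase reporter in C3RL4 cells. After 6 hr compound treatment at 37 C, detection reagent was added for 30 min at room temperature before luminescence reading.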

Assay [16] in a line: qHTS assay to identify small molecule antagonists of the estrogen related receptor (ERR) signaling pathway - cell viability counter screen (AID 1224818).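 Note: series mostly up to about 46 µM; viability measured after 17.5 h of compound exposure.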 Summed up:
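In the same ERR cell assay, compound-treated wells (17.5 h, 37 C) were multiplexed with a fluorogenic viability reagent, CellTiter-Fluor, read after 30 min to flag cytotoxic substances.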

A short description of assay [17]: qHTS assay to identify small molecule antagonists of the estrogen related receptor signaling pathway with the pleiotropic PPARgamma coactivator (PGC) cell viability counter screen (AID 1224822; note: series mostly up to about 46 µM). The method, boiled down:
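Compounds in DMSO, with positive and negative controls, were applied to PGC/ERR cells (2,000/well) and left 17.5 h at 37 C before CellTiter-Fluor detection.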

Several values for one entry are separate records, joined by “and”; a condition that tells them apart may be missing. Equal entries are not always repeated. Inconclusive results are not listed. More than one record can exist for a structure, and the calls need not agree. Activity calls are given as the source filed them. Unless noted, calls come from the whole dose curve; as a rule, active = well fitted curve in the direction sought with a large enough effect in the repeat runs; inconclusive = weak or mixed curves; inactive = no such curve, though single readings can be large; an effect the other way counts as inactive or inconclusive.

Chain of Retinoic acid receptor RXR-alpha (Homo sapiens) (P19793 whole entry, looked up): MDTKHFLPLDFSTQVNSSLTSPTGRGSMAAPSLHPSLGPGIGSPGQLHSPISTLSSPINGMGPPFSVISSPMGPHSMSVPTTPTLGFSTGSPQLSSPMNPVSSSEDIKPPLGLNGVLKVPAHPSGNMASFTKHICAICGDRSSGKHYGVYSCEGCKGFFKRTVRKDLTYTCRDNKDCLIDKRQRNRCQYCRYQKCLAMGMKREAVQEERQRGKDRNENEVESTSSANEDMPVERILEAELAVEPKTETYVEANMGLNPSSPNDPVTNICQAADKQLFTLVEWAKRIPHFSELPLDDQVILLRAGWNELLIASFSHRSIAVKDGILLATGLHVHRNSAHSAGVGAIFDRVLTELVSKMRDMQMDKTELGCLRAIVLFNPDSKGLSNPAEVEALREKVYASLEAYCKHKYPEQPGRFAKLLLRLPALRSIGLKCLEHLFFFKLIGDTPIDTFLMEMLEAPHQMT

For the molecule `Cc1c(N(C)C)c(=O)n(-c2ccccc2)n1C`, the Potency entry in assay [1], in assay [5], in assay [6], in assay [8], in assay [9] and in assay [10] was “inactive” each time. Moreover, the molecule was classed as inactive in assay [2], in assay [3], in assay [4], in assay [7] and in assay [11].
Consider `CCCCOCCOCCSC#N`, for which the Potency result in [1], in assay [5], in [6], in assay [8], in assay [9] and in [10] was “inactive” each time. Also, the Potency result in [14] was “inactive”. In addition, the outcome in assay [2], in assay [3], in assay [12], in assay [13], in assay [7] and in assay [11] was inactive.
`C1CNCCN1`: the Potency entry in [1], in [5], in assay [6], in [8], in assay [10] and in [14] was “inactive” each time. The Potency entry in assay [15] was “inactive”. Further, the call in assay [2], in assay [3], in assay [4], in assay [7] and in assay [11] was inactive. Moreover, the Potency in assay [9] is 11.3 µM (active) and inactive.
For the molecule `N[C@@H](Cc1c[nH]c2ccccc12)C(=O)O`, the Potency entry in assay [1], in assay [5], in assay [6], in assay [8], in assay [10] and in assay [14] was “inactive” each time. The result in assay [2], in assay [3], in assay [4], in [13], in assay [7] and in assay [11] was inactive. Moreover, the result in assay [16] and in assay [17] was inactive.
Regarding `NC(=O)OCC(COC(N)=O)c1ccccc1`, the Potency entry in assay [1], in assay [5], in [6], in assay [8], in assay [9] and in [10] was “inactive” throughout. Besides, the Potency entry in assay [14] and in [15] was “inactive” in each case. Also, the molecule was classed as inactive in assay [2], in assay [3], in assay [12], in assay [13], in assay [7] and in assay [11]. Further, the outcome in [16] and in [17] was inactive.
As to `C=C(C)C(N)=O`, the Potency entry in assay [1], in assay [5], in [6], in [8], in assay [9] and in assay [10] was “inactive” in each case. Also, the Potency result in [14] is “inactive”. The molecule was called inactive in assay [2], in assay [3], in [12], in [13], in [7] and in assay [11].
Take `CCc1cc(C(N)=S)ccn1`: the Potency result in [1], in [5], in [6], in assay [8], in assay [10] and in assay [14] was “inactive” in each case. Besides, in assay [15], the Potency entry is “inactive”. Besides, the outcome in assay [2], in [3], in assay [12], in assay [13], in assay [7] and in assay [11] was inactive.
Regarding `COc1ccc(O)cc1`, the Potency result in [1], in assay [5], in [8], in assay [9] and in assay [10] was “inactive” each time. Also, the result in assay [2], in [3], in assay [4], in assay [13], in assay [7] and in assay [11] was inactive.
`Cc1ccc(O)c(-n2nc3ccccc3n2)c1`: the Potency result in [1], in assay [5], in [6], in assay [8], in assay [10] and in assay [14] was “inactive” in each case. Besides, the call in [2], in assay [3], in assay [4] and in assay [7] was inactive. Further, the Potency in assay [15] was 1.52 µM (active) and 1.93 µM (active) and 2.98 µM (active).
For `NC(=O)NO`, the Potency entry in [1], in assay [5], in assay [6], in [8], in [10] and in assay [14] was “inactive” throughout. The molecule was classed as inactive in assay [2], in [3], in assay [12], in assay [13], in [7] and in assay [11]. In addition, the outcome in assay [16] and in assay [17] was inactive.

(Values after PubChem BioAssay (Tox21).)
